# Bioassay records (PubChem)
# Hits are enriched below; roughly 3.3% of the tested compounds scored in any of these assays.
# AmpC inh no detg – qHTS Inhibitors of AmpC Beta-Lactamase (assay without detergent); P00811; AmpC nitrocefin hydrolysis, absorbance 480 nm, 0.0001% Triton; Potency, µM (series often up to 57.1 µM), for inactives: top-dose activity change, negative = inhibition, usual class: inhibitors; hit rate 0.52% among 330,000; AID 485341, 2010;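 further: plate controls were no compound for no effect and no enzyme for full effect; nearly all actives have a fitted effect of over 20% in size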
# Target sequence (P00811 whole entry, looked up): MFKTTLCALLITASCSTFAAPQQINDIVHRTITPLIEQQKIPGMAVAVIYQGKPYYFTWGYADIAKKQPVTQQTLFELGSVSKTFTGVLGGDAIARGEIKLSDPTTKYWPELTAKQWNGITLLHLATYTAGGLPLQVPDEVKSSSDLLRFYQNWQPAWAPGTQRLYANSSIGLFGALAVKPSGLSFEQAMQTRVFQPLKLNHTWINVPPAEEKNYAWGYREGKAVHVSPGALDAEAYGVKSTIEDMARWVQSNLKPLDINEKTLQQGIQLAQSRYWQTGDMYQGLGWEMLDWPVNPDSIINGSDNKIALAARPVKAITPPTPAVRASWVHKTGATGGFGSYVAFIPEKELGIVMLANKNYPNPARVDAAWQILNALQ
#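 AmpC (5.3 nM in the dispensed reagent) in 20 mM phosphate pH 7.0 with 0.01% (detergent screen) or 0.0001% Triton X-100 was preincubated with compounds for 15 min at room temperature. Nitrocefin was then added from an 800 uM solution, and hydrolysis was followed at 480 nm.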
# TbPYK inhibitor – qHTS of Trypanosoma Brucei Inhibitors. TbPYK enzyme, Kinase-Glo Plus ATP luminescence, 45 min. Potency, µM (series often up to 76.8 µM), without a hit: at the top dose activity, negative = inhibition, hits mostly inhibitors. hit rate 0.12% among 410,000. AID 624173, 2012; further: on the % scale 0 is the no-effect control and ±100 the full control effect; nearly all actives have a fitted effect of over 50% in size
#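 In this concentration-response screen, enzyme-free wells defined baseline while DMSO plates tracked drift. Each reaction combined TbPYK, substrate, compound and 130 uM ADP for 45 min at room temperature. Kinase-Glo Plus luminescence gave the signal.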
# Sm TGR inh – qHTS Assay for the Inhibitors of Schistosoma Mansoni Peroxiredoxins | Schistosoma mansoni thioredoxin glutathione reductase (TGR), Q962Y6 | purified TGR, DTNB reduction, TNB absorbance 405 nm | Potency, µM (titrated, usually from 114 µM), for the others: top-dose activity change, negative = inhibition, hits mostly inhibitors | hit rate 3% among 360,000 | AID 485364, 2010; further: on the % scale 0 is the no-effect control and ±100 the full control effect; nearly all actives have a fitted effect of over 60% in size
#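 TGR 20 nM + NADPH 100 uM (dispensed conc.), cpd preinc 15 min RT; start with NADPH (500 uM addition) then DTNB (15 mM addition). Kinetic TNB absorbance, 405 nm filter. Four-parameter Hill fit across titration.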
# RE007 growth inh – qHTS Assay for Inhibitors of the HIV-1 protein Vpr; S. pombe RE007 Vpr strain, BacTiter-Glo ATP luminescence, 24 h; Potency, µM (titrated, usually from 92.2 µM), inactives show at the top dose activity change, negative = less growth, hits mostly inhibitors; hit rate 0.21% among 360,000; AID 651644, 2012; active means well fitted falling curve with a large enough effect; inconclusive means small, poorly fitted or top-dose-only effect; inactive means no such curve, though single readings can be large or run the other way; further: on the % scale 0 is the no-effect control and ±100 the full control effect; nearly all actives have a fitted effect of over 50% in size
#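 Fission yeast strain RE007, carrying one chromosomally integrated HIV-1 vpr copy, was seeded at OD 0.01 in PMG+AL medium with 23 nL pinned compound. After 24 h at 30 °C and 99% humidity, viability was read by BacTiter-Glo luminescence.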
# SARS PLpro yeast – qHTS of Yeast-based Assay for SARS-CoV PLP; S. cerevisiae expressing SARS-CoV PLpro, growth rescue; Potency, µM (series often up to 32.9 µM), inactives show at the top dose activity, positive = growth rescue, usual class: activators; hit rate 0.19% among 330,000; calls by dose curve; further: 0% is about no effect; nearly all actives have a fitted effect of over 55% in size
# AmpC detergent – qHTS Inhibitors of AmpC Beta-Lactamase (assay with detergent); P00811; AmpC hydrolysis of nitrocefin, absorbance 480 nm, 0.01% Triton; Potency, µM (series often up to 114 µM), for inactives: at the top dose activity change, negative = inhibition, usual class: inhibitors; hit rate 0.041% among 370,000; AID 485294, 2010;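 further: 0% = no-compound wells and -100% = no-enzyme wells; nearly all actives have a fitted effect of over 25% in size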
#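 AmpC (5.3 nM in the dispensed reagent) in 20 mM phosphate pH 7.0 with 0.01% (detergent screen) or 0.0001% Triton X-100 was preincubated with compounds for 15 min at room temperature. Nitrocefin was then added from an 800 uM solution, and hydrolysis was followed at 480 nm.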
# Starred values were filed as active, the others as inactive; ? = inconclusive; / = not tested or not shown; [ ] = another dose, or the depositor's remark. Unless noted, the call rests on the fitted dose curve; in most records, active means well fitted curve in the direction sought with a large enough effect; inconclusive means small, poorly fitted or top-dose-only effect, or another doubt; inactive means no such curve, though single readings can be large; an effect the other way counts as inactive or inconclusive. Potency means the concentration at half of the fitted maximal effect.
SMILES,AmpC inh no detg,TbPYK inhibitor,Sm TGR inh,RE007 growth inh,SARS PLpro yeast,AmpC detergent
Cc1cccc(-c2nc(CS(=O)CC(=O)N3CCCCC3)c(C)o2)c1 (stereo not given),6%,-4%,35µM*,-18%,-2%,?
CC(C)(C)c1ccc(C(=O)CCCSC2=C(C#N)C(c3ccco3)C3=C(CCCC3=O)N2)cc1 (stereo not given),-18%,-7%,40µM*,5%,11%,-4%
CC(=O)Nc1ccc(NC(=O)Cn2cc3c(n2)CCCCC3)cc1,/,-7%,6%,/,/,12%
COc1ccc(NC(=O)Cc2csc(COc3cccc(C)c3)n2)c(OC)c1,/,0%,2%,/,/,7%
CC1CCc2nn(CC(=O)NCCN3CCCCC3C)cc2C1 (stereo not given),28µM*,3%,0%,21%,-2%,-4%
O=c1sc(/C=N/Nc2ccccc2)c(Cl)n1Cc1ccccc1,-31%,-7%,7.9µM*,-7%,3%,4%
N=c1n(Cc2ccccc2)c2ccccc2n1CC(O)COc1ccccc1 (stereo not given),2%,7%,13%,11%,22µM*,-6%
CO/N=C/C(c1ncc(C(F)(F)F)cc1Cl)S(=O)(=O)c1ccccc1 (stereo not given),2%,1%,-45%,-31%,-4%,0%
COc1ccc2c(c1)C1=NN(/C(C)=C/C(C)=O)C(c3ccc(F)cc3)C1CC2 (stereo not given),-40%,-4%,?,-1%,0%,-15%
Cc1ccc(C(=O)NCC(C)(C)N2CCOCC2)s1,-8%,1%,0%,2%,0%,1%
C#CCSc1nnc(CNS(=O)(=O)c2ccc(Br)cc2)n1C,-17%,32%,10µM*,-4%,5%,-9%
CC(Sc1ccsc1[N+](=O)[O-])C(=O)NCc1ccco1 (stereo not given),-39%,3%,22µM*,9%,2%,7%
Cc1ccc2oc(=O)n(CCNC(=O)Nc3ccccc3Cl)c2c1,/,6%,3%,/,/,3%
O=C1N/C(=C/c2ccc(N3CCOCC3)o2)C(=O)N1c1cccc(Cl)c1,-17%[2.29 µM],?,2.8µM*,-3%,0%,-1%
COc1ccc(CC2C(=O)N(C)C(=O)N(C)C2=O)c(OC)c1,-13%,-8%,?,14%,5%,-5%
COc1cc(OC)cc(-c2n[nH]c(=S)n2-c2cc(OC)ccc2OC)c1,-28%,?,-1%,-11%,?,1%
CCN(CC)C(=O)c1ccc(NC(=O)c2cccc(S(=O)(=O)N3CCN(C)CC3)c2)cc1,113%,-2%,5%,3%,3%,1%
COc1ccc2cc(C(c3nnnn3CCc3ccccc3)N3CCC(O)CC3)c(=O)[nH]c2c1 (stereo not given),53%,1%,-26%,17%,-2%,-3%
CCOC(=O)CSC1=NN2CCS(=O)(=O)N=C2S1,-14%,-9%,10µM*,4%,3%,-2%
O=C(COC(=O)c1ccc(-c2ccc([N+](=O)[O-])cc2)o1)NC(=O)NC1CCCCC1,-22%,-18%,40µM*,/,-28%,1%
O=C(CSc1cn(Cc2ccccc2)c2ccccc12)N1CCOCC1,45µM*,-5%,0%,-7%,1%,?
COc1ccccc1N1C(=O)CC(Nc2ccc(N3CCOCC3)cc2)C1=O (stereo not given),1%,-13%,20µM*,-12%,0%,-11%
O=C1CSC(=S)N1N=Cc1c[nH]c2ccc(Br)cc12,/,-2%,/,-18%,/,/
Cc1ccc(C23CC4CC(CC(C(=O)N5CCN(C)CC5)(C4)C2)C3)cc1,143%,-2%,8%,-10%,-5%,-5%
COc1ccc(Cn2c(O)c(C=NCCN3CCOCC3)c(=O)[nH]c2=O)cc1,-19%,-5%,?,21%,-7%,-4%
SMILES,AmpC inh no detg,TbPYK inhibitor,Sm TGR inh,RE007 growth inh,SARS PLpro yeast,AmpC detergent
Cc1ccc(/C=C/C(=O)NCc2cccs2)o1,-24%,?,2.8µM*,-11%,-1%,-3%
CN(C)c1ccc(NC2=C([N+](=O)[O-])CS(=O)(=O)C2)cc1,-22%,3%,2.2µM*,-4%,4%,4%
O=C(CSCc1ccccc1Cl)NN=C1CCCCCC1,0.22µM*,0%,4%,-4%,-4%,4%
Cc1ccc(NC(=O)CN2C(=O)N/C(=C/c3cccn3-c3ccc(C(=O)O)cc3)C2=O)cc1,-20%,-27%,?,-13%,15%,?
N#CCC(=O)Nc1ccc(C(=O)NCc2cccc(Cl)c2)cc1,18µM*,-5%,3%,3%,0%,-11%
Cc1ccccc1C(=O)Nc1nnc(S(=O)(=O)N(C)Cc2ccco2)s1,-31%,-14%,3.2µM*,-3%,-1%,-8%
Cc1cccc(C(=O)Nc2ccc3nc(SCC(=O)N4CCc5ccccc54)sc3c2)c1,/,7%,2%,/,/,8%
O=C(O)/C=C/c1ccc(O)c(O)c1,-8%,?,?,8%,3%,-4%
COc1ccc(-c2ccc(NS(=O)(=O)c3cccc(Cl)c3)cc2)nn1,/,-6%,-1%,/,/,17%
COc1ccc(N=Cc2nc(-c3ccccc3)oc2OC(=O)c2ccccc2)cc1,-21%,-19%,-27%,-17%,-14%,?
O=C(CSc1nc2nc(-c3cccs3)cc(C(F)(F)F)c2c(=O)[nH]1)Nc1ccc(F)c(F)c1,-40%,-1%,/,19%,0%,5%
CCOc1ccc(C2C(C(=O)OC)=C(C)NC3=C2C(=O)c2ccccc23)cc1OC (stereo not given),/,-8%,-7%,/,/,2%
O=C(Nc1nc(-c2ccccc2)cs1)Nc1ccc(F)cc1F,20µM*,0%,53%,-25%,-13%,-2%
O=C(CC1C(=O)NCCN1Cc1ccoc1)NCCc1ccc(Cl)cc1 (stereo not given),38%,-8%,?,9%,0%,-1%
Cc1ccc(OC(=O)C(F)(F)F)c2c1NCCC2,-6%,0%,32µM*,8%,7%,?
CCC(C)/C=C/C1=CC2=C(Cl)C(=O)C3(C)OC(=O)C(C(=O)C(C)C(C)O)C3C2=CO1 (stereo not given),0%,3%,50µM*,-18%,1%,-6%
CS/C(=C\[N+](=O)[O-])Nc1ccccc1,/,-4%,0.25µM*,-20%,/,-1%
